This is a sample that favours compounds with a hit; in the whole collection about 4.5% have one here.
DAX1 inh-1: inhibits human nuclear receptor DAX1. P51843. HEK293 Gal4-DAX1 luciferase reporter, luminescence. inhibition, % at 6.75 µM. 340,000 tested, 0.99% active. AID 504766;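 active = inhibition above the mean over all tested compounds plus 3 SD, cut at about 4.2% in these data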;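 note: 0% = DAX1-transfected cells with DMSO and 100% = empty-vector control cells with DMSO; inhibition shows as a rise in luminescence from relieved DAX1 repression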
Target sequence (P51843 207-470 limits assumed): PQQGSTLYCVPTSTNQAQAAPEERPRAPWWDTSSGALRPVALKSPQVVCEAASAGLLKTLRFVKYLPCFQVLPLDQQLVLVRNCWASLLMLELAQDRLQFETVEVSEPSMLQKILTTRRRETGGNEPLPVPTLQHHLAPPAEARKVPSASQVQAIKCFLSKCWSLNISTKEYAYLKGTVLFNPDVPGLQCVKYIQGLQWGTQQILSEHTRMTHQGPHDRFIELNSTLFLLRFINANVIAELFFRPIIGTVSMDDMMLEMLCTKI
hgDAF12 agonist: hgDAF-12 agonism, primary luciferase screen; AID 687014; 370,000 tested, 1.8% active; activation, % at 6.8 µM; HEK293 GAL4-hgDAF12 UAS-luciferase reporter, agonist luminescence; normalized to butyrate control;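 active = activation above a cutoff set at the mean of all screened compounds plus 3 SD, cut at about 10% in these data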;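 note: 0% = DMSO wells and 100% = sodium butyrate wells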
ssDAF-12 act: activates DAF-12 receptor from parasite S. stercoralis. activation, % at 6.8 µM. HEK293 ssDAF-12/GRIP1 lit1-tk-luc reporter, luminescence; % of 3 µM dafachronic acid response. 370,000 tested, 1% active. AID 652126;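 active = activation above the mean over all tested compounds plus 3 SD, cut at about 0.9% in these data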;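 note: 0% = DMSO-only wells and 100% = 3 µM delta7-dafachronic acid wells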
DAX1 inh-2: inhibitors of DAX1 repression of SF-1 activated StAR promoter. HEK293T StAR-luciferase reporter, SF-1/DAX-1 repression relief. inhibition, % at 6.8 µM. 370,000 tested, 1.1% active;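 active = inhibition above the mean over all tested compounds plus 3 SD, cut at about 3.6% in these data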;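 note: 0% = DAX-1 cells with DMSO and 100% = cells lacking DAX-1 with DMSO; higher inhibition means more luminescence from relief of DAX-1 repression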
hcDAF-12 act: activates DAF-12 receptor from parasite H. contortus; HEK293 hcDAF-12 lit1-tk-luc reporter, luminescence; 0% DMSO, 100% Δ7-dafachronic acid; activation, % at 6.8 µM; 370,000 tested, 1.4% active; AID 652067;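 active = activation above the mean of all tested compounds plus 3 SD, cut at about 5.5% in these data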;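 note: 100% = response to 3 µM Δ7-dafachronic acid high control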
GAA850 FXN act: increases GAA850 frataxin promoter reporter activity; activation, % at 6 µM; 360,000 tested, 0.56% active; HEK293 lucGAA850 FXN promoter luciferase reporter, 24 h; percent of 10 µM SAHA response;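 active = activation above the average of all compounds screened plus 3 SD, cutoff fixed separately per campaign, cut at about 7.5% in these data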;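 note: 0% = DMSO wells and 100% = 10 µM SAHA wells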
DAX1 conf: confirmation of human DAX1 (NR0B1) inhibitors; shares compounds with DAX1 inh-2; HEK293T StAR-promoter luciferase reporter, SF-1/DAX-1 repression; inhibition, % at 6.8 µM; 2,400 tested, 87% active;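 active = inhibition above the average of every tested compound plus 3 SD, cut at about 3.8% in these data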;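 note: 0% = DAX-1 cells with DMSO and 100% = no DAX-1 control cells with DMSO; active compounds raise luminescence by relieving repression of the StAR reporter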
SF1 mutant ctr: counter-screen for DAX1 inhibitors: nonselective inhibitors with SF-1 AF2 mutant | inhibition, % at 6.8 µM | 2,400 tested, 78% active | shares compounds with DAX1 inh-2 | HEK293 StAR-luciferase, luminescence;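 active = inhibition above the mean of all tested compounds plus 3 SD, cut at about 3% in these data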;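 note: 0% = DAX-1 transfected cells with DMSO and 100% = cells without DAX-1 with DMSO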
LXR ag: LXR-beta agonism as hcDAF-12 counter-screen. shares compounds with hcDAF-12 act. HEK293 Gal4-LXR tk-luc reporter, luminescence, 24 h; normalized: DMSO 0%, positive control 100%. activation, % at 6.8 µM. 3,400 tested, under 10 active;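 active = mean percent activation of the reporter above a cutoff set as the average over tested compounds plus their standard deviation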
Target sequence (P55055 whole entry, looked up, the tested form may be a part): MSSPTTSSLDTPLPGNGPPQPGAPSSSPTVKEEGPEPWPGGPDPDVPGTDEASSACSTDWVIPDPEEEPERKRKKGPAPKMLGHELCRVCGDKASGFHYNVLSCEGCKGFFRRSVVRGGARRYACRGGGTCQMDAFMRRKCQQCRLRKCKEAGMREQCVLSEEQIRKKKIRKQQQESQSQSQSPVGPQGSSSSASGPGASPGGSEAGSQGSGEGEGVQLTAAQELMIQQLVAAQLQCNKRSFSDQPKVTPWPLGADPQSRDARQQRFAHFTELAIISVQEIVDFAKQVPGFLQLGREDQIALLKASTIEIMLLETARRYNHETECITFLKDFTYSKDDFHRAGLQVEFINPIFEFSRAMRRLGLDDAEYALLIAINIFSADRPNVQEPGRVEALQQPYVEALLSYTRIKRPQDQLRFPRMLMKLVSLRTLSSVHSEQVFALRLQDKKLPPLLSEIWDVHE
hcDAF12 conf: confirmation of H. contortus DAF-12 agonists. 3,400 tested, 61% active. HEK293 hcDAF-12 lit1-tk-luc reporter, luminescence; % of Δ7-dafachronic acid response. shares compounds with hcDAF-12 act. activation, % at 6.8 µM. AID 743032;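 active = mean activation across triplicate tests above the threshold derived from the earlier primary screen, cut at about 5.5% in these data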;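 note: 0% = DMSO only wells and 100% = 3 µM Δ7-dafachronic acid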
hgDAF12 conf: hgDAF-12 agonism, confirmation assay; shares compounds with hgDAF12 agonist; HEK293 GAL4-hgDAF12 luciferase reporter, agonist mode; percent of butyrate response; activation, % at 6.8 µM; 3,300 tested, 80% active; AID 743050;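 active = mean activation over triplicate wells above the hit cutoff derived from the earlier primary screen, cut at about 11% in these data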;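 note: 0% = DMSO low control and 100% = 2 mM sodium butyrate high control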
LXR ag 2: LXR-beta agonism as DAF-12 counter-screen; shares compounds with hgDAF12 agonist; HEK293 Gal4-LXR luciferase reporter, 24 h; activation, % at 6.8 µM; 3,300 tested, under 10 active;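 active = mean activation of the triplicate above a set limit carried over from the primary screen, none filed active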
* marks the source's active call; other numbers are inactive results; · = no result shown.

SMILES	DAX1 inh-1	hgDAF12 agonist	ssDAF-12 act	DAX1 inh-2	hcDAF-12 act	GAA850 FXN act	DAX1 conf	SF1 mutant ctr	hgDAF12 conf	LXR ag 2	others
COc1cccc(N2CCc3c(C)nc4ccc(Cl)cc4c32)c1	-1	-2	-2	0	-1	-1	·	·	·	·
Cc1ccc(CNC(=O)OC(C)(C)C)c(/C=C/S(=O)(=O)NCCc2ccccc2)c1	·	-3	-2	-2	-5	·	·	·	·	·
Cc1ccc(-c2nc3ccccc3s2)cc1NC(=S)NC(=O)/C=C/c1ccco1	1	6	0	2	3	1	·	·	·	·
COc1ccc(CNS(=O)(=O)/C=C/c2ccc(OC)cc2CNC(=O)OC(C)(C)C)cc1	·	0	-1	-1	-4	·	·	·	·	·
Cc1c[nH]c2cccc(-c3c(Cl)cccc3Cl)c12	·	0	0	-1	-1	·	·	·	·	·
Cc1ccc(NC(=O)/C(Cl)=C/c2ccccc2)cc1C	2	20*	1.0*	7.0*	9.7*	6	20*	8.2*	21*	1	LXR ag=2;hcDAF12 conf=8.4*
CC(=O)NC12CC3CC(CC(CC(=O)O)(C3)C1)C2	1	1	-1	1	0	-1	·	·	·	·
COC(=O)[C@]12C[C@H](CC(=O)N3CCCC3)C(=O)N(Cc3cccc4ccccc34)C1=C[C@H](C(C)(C)C)O[C@@H]2C	·	0	-1	-1	-1	·	·	·	·	·
N#C/C(=N\Nc1ccc(Cl)cc1)C(=N)N1CCCCC1	2	15*	1.0*	5.9*	7.8*	4	15*	11*	19*	1	LXR ag=2;hcDAF12 conf=6.6*
CC(C)(C)c1ccc(NC(=O)Nc2ccc(OCC(=O)N3CCOCC3)cc2)cc1	0	15*	-1	5.1*	6.4*	3	7.8*	4.5*	22*	1
Cc1ccc(-n2c(SC/C=C/c3ccccc3)nnc2-c2ccco2)cc1	·	-1	-2	0	-3	·	·	·	·	·
Cc1ccc(NC(=S)NC(=O)C2CCCC2)c(Br)c1	1	15*	0	9.3*	6.3*	5	9.5*	4.7*	21*	1
CC(=O)c1ccc(Nc2ccc(-c3ccccc3F)nn2)cc1	1	18*	1	4.7*	5	7	14*	6.8*	19*	1
Cc1ccc(-c2nc3ccc(Br)cn3c2Cc2ccccc2)cc1	·	14*	1	5.4*	3	·	8.2*	3	16*	1
COc1ccc(/C=C/S(=O)(=O)NC2CCCC2)c(CNC(=O)OC(C)(C)C)c1	·	-1	0	-1	-2	·	·	·	·	·
O=C(Nc1ccc(Cl)cc1)c1ccc(Br)cc1F	4	18*	1	7.5*	9.6*	1	11*	7.5*	20*	1	LXR ag=1;hcDAF12 conf=6
NCCC(=O)Nc1ccc(Cl)cc1C(=O)c1ccc[nH]1	·	3	-1	·	0	·	·	·	·	·
Cn1c(=O)c2[nH]c(SCC(=O)NCCc3cccc(F)c3)nc2n(C)c1=O	·	-1	-1	0	-1	·	·	·	·	·
COc1cc(Cl)cc(/C=C/c2ccc3ccccc3n2)c1OC(C)=O	0	21*	0	5.1*	4	6	11*	5.3*	13*	1
CC(C)NC(=O)C(c1ccc(F)cc1)N(C(=O)CCC(=O)Nc1ccccn1)c1cccc(F)c1 (configuration not stated)	2	3	-1	0	2	0	·	·	·	·
O=C(Nc1ccc2c(c1)Cc1ccccc1-2)c1cc2ccccc2o1	3	1	-1	0	1	0	·	·	·	·
Cc1ccc(N/N=C(\C#N)C(=N)N2CCCCCC2)cc1	2	19*	2.0*	10*	12*	2	16*	6.8*	23*	1	LXR ag=2;hcDAF12 conf=9.7*
O=C(/C=C/c1ccc(Cl)cc1Cl)Nc1cccc(S(=O)(=O)NC2=NCCC2)c1	0	18*	0	5.4*	4	6	9.4*	5.0*	14*	1
Cc1ccc(-c2nc3ccc(C)cn3c2Cc2ccccn2)cc1	·	14*	0	5.8*	3	·	10*	4.5*	5	1
Cc1ccn2c(c1)nc(=S)n2C(=O)c1ccccc1	4.5*	15*	1	6.5*	6.7*	-7	8.0*	1	11*	1	LXR ag=1;hcDAF12 conf=12*
SMILES	DAX1 inh-1	hgDAF12 agonist	ssDAF-12 act	DAX1 inh-2	hcDAF-12 act	GAA850 FXN act	DAX1 conf	SF1 mutant ctr	hgDAF12 conf	LXR ag 2	others
N#C/C(=N\Nc1ccc(F)cc1)C(=N)N1CCCCCC1	4.4*	14*	0	7.0*	9.2*	4	15*	4.0*	18*	1	LXR ag=1;hcDAF12 conf=7.3*
c1ccc(Nc2nc(-c3cccnc3)cs2)nc1	1	18*	0	5.8*	10*	2	7.5*	6.3*	20*	1	LXR ag=2;hcDAF12 conf=8.1*
COc1ccccc1CCC(=O)NCCCn1ccc2ccccc21	0	-1	0	0	3	1	·	·	·	·
CC(C)C(=O)Nc1ccc(C=C2C=Cc3ccccc32)cc1	·	17*	0.9*	5.5*	3	3	8.8*	5.0*	20*	1
C/C(=N\NC(=O)c1cccc(F)c1)c1ccc(NC(=O)Cc2ccccc2)cc1	-1	14*	0	7.0*	6.4*	-1	1	2	6	0
Cc1ccc2nc(-c3ccc(F)cc3)c(Cc3ccccc3C(F)(F)F)n2c1	·	14*	1.7*	4.7*	5	·	2	4.6*	6	0
CCCCCCCCN1C(=O)[C@@H](CC(=O)N2CCOCC2)C[C@@]2(C(=O)OC)C1=C[C@H](C(C)C)O[C@@H]2C1CC1	·	-2	-1	0	1	·	·	·	·	·
Clc1cccc(Cc2c(-c3cccc(Cl)c3)nc3ccc(Br)cn23)c1	·	6	-1	2	1	·	·	·	·	·

Bioassay records deposited in PubChem BioAssay by The Scripps Research Institute Molecular Screening Center.
